# Measured values: PubChem BioAssay (NCATS)
# Values joined by “and” are separate entries in the source; they are usually repeats but may differ in a detail not shown here. Equal values may be shown once. Records with an inconclusive call do not appear. A call without a number means that no potency is given here. Active and inactive are the calls of the source. Calls come from the whole dose curve; as a rule, active = well fitted curve in the direction sought with a large enough effect; inconclusive = small, poorly fitted or top-dose-only effect, or another doubt; inactive = no such curve, though single readings can be large; an effect the other way counts as inactive or inconclusive.
# Key:
# [1] = qHTS of pediatric cancer cell lines to identify multiple opportunities for drug repurposing: Confirmatory screen for NB1643 cells (AID 1347109); note: nearly all actives have a fitted effect of over 45% in size
# Outline: (§1)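 Cells (500-1,000/well) rested 5 h, then received compounds for 48 h; metabolically active cells were measured by CellTiter-Glo luminescence. Final concentrations spanned up to 46 µM (MIPE, 11-point) or 0.59 nM-46 µM (NPC, 8-point) in primary screens, 11-point in follow-ups.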
# [2] = qHTS of pediatric cancer cell lines to identify multiple opportunities for drug repurposing: Confirmatory screen for A673 cells (AID 1347110);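 note: cells exposed to compound for 48 h before the viability read; nearly all actives have a fitted effect of over 65% in size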; note: potency is the fitted concentration of half-maximal effect
# Outline: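 Concentration-response curves came straight from titrations: 11 points (0.78 nM to 46 µM) for MIPE and several concentrations (0.59 nM to 46 µM) for NPC in primary, 11 points in follow-up. Readout: ATP luminescence at 48 h.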
# [3] = qHTS of pediatric cancer cell lines to identify multiple opportunities for drug repurposing: Confirmatory screen for SK-N-MC cells (AID 1347111);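 note: potency is the fitted concentration of half-maximal effect; cells exposed to compound for 48 h before the readout; nearly all actives have a fitted effect of over 70% in size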
# Outline: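 Seed 500-1,000 cells/well; rest 5 h at 37 degrees C. Pin-transfer compounds, 11-point titration. Incubate 48 h. Add CellTiter-Glo, 15 min RT, read luminescence.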
# [4] = qHTS of pediatric cancer cell lines to identify multiple opportunities for drug repurposing: Primary screen for A673 cells (AID 1347092); note: nearly all actives have a fitted effect of over 45% in size; note: potency is the fitted concentration of half-maximal effect
# Outline: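 48 h compound exposure, A673, 500-1,000 cells/well, 37 degrees C/5% CO2. MIPE: 11-point, 0.78 nM-46 µM; NPC: 8-point, 0.59 nM-46 µM (final). Readout CellTiter-Glo luminescence after 15 min RT.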
# [5] = qHTS of pediatric cancer cell lines to identify multiple opportunities for drug repurposing: Primary screen for SK-N-MC cells (AID 1347093); note: potency is the fitted concentration of half-maximal effect
# Outline: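 Metabolically active cells were quantified by ATP-dependent luminescence (CellTiter-Glo, 15 min at room temperature) following 48 h treatment. Cells had been plated at 500-1,000 per well and settled for 5 h beforehand.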
# [6] = qHTS of pediatric cancer cell lines to identify multiple opportunities for drug repurposing: Primary screen for BT-37 cells (AID 1347094); note: potency is the fitted concentration of half-maximal effect
# Outline: (§2)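 Viability was measured as metabolically active cells after 48 hours of treatment, read by CellTiter-Glo luminescence. Compounds were tested at multiple final concentrations, giving concentration-response curves.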
# [7] = qHTS of pediatric cancer cell lines to identify multiple opportunities for drug repurposing: Primary screen for NB-EBc1 cells (AID 1347095); note: potency is the fitted concentration of half-maximal effect
# Outline: as §2
# [8] = qHTS of pediatric cancer cell lines to identify multiple opportunities for drug repurposing: Primary screen for U-2 OS cells (AID 1347096); note: nearly all actives have a fitted effect of over 50% in size
# Outline: as §1
# [9] = qHTS of pediatric cancer cell lines to identify multiple opportunities for drug repurposing: Primary screen for SK-N-SH cells (AID 1347098); note: nearly all actives have a fitted effect of over 65% in size; note: potency is the fitted concentration of half-maximal effect
# Outline: as §1
# [10] = qHTS of pediatric cancer cell lines to identify multiple opportunities for drug repurposing: Primary screen for NB1643 cells (AID 1347099); note: nearly all actives have a fitted effect of over 50% in size; note: potency is the fitted concentration of half-maximal effect
# Outline: as §2
# [11] = qHTS of pediatric cancer cell lines to identify multiple opportunities for drug repurposing: Primary screen for BT-12 cells (AID 1347101); note: nearly all actives have a fitted effect of over 25% in size; note: potency is the fitted concentration of half-maximal effect
# Outline: as §1
# [12] = qHTS of pediatric cancer cell lines to identify multiple opportunities for drug repurposing: Primary screen for OHS-50 cells (AID 1347103); note: nearly all actives have a fitted effect of over 40% in size; note: potency is the fitted concentration of half-maximal effect
# Outline: as §1
# [13] = qHTS of pediatric cancer cell lines to identify multiple opportunities for drug repurposing: Primary screen for control Hh wild type fibroblast cells (AID 1347106); note: nearly all actives have a fitted effect of over 55% in size; note: potency is the fitted concentration of half-maximal effect
# Outline: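 Viability after 48 h compound treatment at 37C, 500-1,000 cells/well, read as ATP luminescence with CellTiter-Glo. Primary screens used 11-point (MIPE, 0.78 nM-46 µM) or 8-point (NPC, 0.59 nM-46 µM) final concentrations; follow-up screens used 11-point dilutions.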
# [14] = qHTS of pediatric cancer cell lines to identify multiple opportunities for drug repurposing: Primary screen for Rh41 cells (AID 1347108); note: nearly all actives have a fitted effect of over 70% in size; note: potency is the fitted concentration of half-maximal effect
# Outline: as §2
# [15] = qHTS of pediatric cancer cell lines to identify multiple opportunities for drug repurposing: Primary screen for Saos-2 cells (AID 1347097); note: nearly all actives have a fitted effect of over 40% in size; note: potency is the fitted concentration of half-maximal effect
# Outline: as §2
# [16] = qHTS of pediatric cancer cell lines to identify multiple opportunities for drug repurposing: Primary screen for LAN-5 cells (AID 1347100); note: potency is the fitted concentration of half-maximal effect
# Outline: as §1
# [17] = qHTS of pediatric cancer cell lines to identify multiple opportunities for drug repurposing: Primary screen for Rh18 cells (AID 1347102); note: nearly all actives have a fitted effect of over 65% in size; note: potency is the fitted concentration of half-maximal effect
# Outline: as §1
# [18] = qHTS of pediatric cancer cell lines to identify multiple opportunities for drug repurposing: Primary screen for MG 63 (6-TG R) cells (AID 1347105); note: nearly all actives have a fitted effect of over 50% in size; note: potency is the fitted concentration of half-maximal effect
# Outline: as §2
# [19] = qHTS of pediatric cancer cell lines to identify multiple opportunities for drug repurposing: Primary screen for Rh30 cells (AID 1347107); note: series mostly up to about 46 µM; nearly all actives have a fitted effect of over 75% in size
# Outline: as §1
# [20] = qHTS of pediatric cancer cell lines to identify multiple opportunities for drug repurposing: Primary screen for RD cells (AID 1347104); note: nearly all actives have a fitted effect of over 55% in size; note: potency is the fitted concentration of half-maximal effect
# Outline: as §2
Compound,Potency [1],Potency [2],Potency [3],Potency [4],Potency [5],Potency [6],Potency [7],Potency [8],Potency [9],Potency [10],Potency [11],Potency [12],Potency [13],Potency [14],Potency [15],Potency [16],Potency [17],Potency [18],Potency [19],Potency [20]
CCC(C)n1ncn(-c2ccc(N3CCN(c4ccc(OC[C@H]5CO[C@](Cn6cncn6)(c6ccc(Cl)cc6Cl)O5)cc4)CC3)cc2)c1=O (stereo not given in full),inactive,inactive,4.65 µM (active),–,–,–,–,–,–,–,–,–,–,–,–,–,–,–,–,–
NC(=O)c1ccc(I)c([N+](=O)[O-])c1,–,–,55.1 µM (active),–,–,–,–,–,–,–,–,–,–,–,–,–,–,–,–,–
O=C(Nc1nc2ccccc2n1CCN1CCOCC1)c1cccc([N+](=O)[O-])c1,–,–,–,3.72 µM (active),3.32 µM (active),7.69 µM (active),7.43 µM (active),inactive,24.1 µM (active),7.43 µM (active),21.7 µM (active),9.68 µM (active),inactive,18.7 µM (active),–,–,–,–,–,–
Cc1csc(NC(=O)c2sc3nc4c(c(C(F)(F)F)c3c2N)CCC4)n1,–,–,–,1.18 µM (active),inactive,8.63 µM (active),inactive,inactive,–,–,inactive,–,2.64 µM (active),–,inactive,inactive,inactive,inactive,–,–
COc1ccc(-c2ccc3c(N4CCOCC4)nc(N4C[C@@H](C)O[C@@H](C)C4)nc3n2)cc1CO,–,0.293 µM (active),–,11.8 µM (active),0.0935 µM (active),1.37 µM (active),1.48 µM (active),–,–,inactive,–,0.217 µM (active),–,0.743 µM (active),–,–,–,0.187 µM (active),inactive,–
Cc1cccc(-c2nn(C(=S)Nc3ccccc3)cc2-c2ccnc3ccccc23)n1,–,–,–,inactive,inactive,inactive,inactive,inactive,inactive,inactive,–,–,inactive,inactive,–,–,inactive,inactive,inactive,inactive
C[C@]12CC[C@H](O)CC1=CC[C@@H]1[C@H]2CC[C@]2(C)C(c3cccnc3)=CC[C@H]12,–,–,–,inactive,inactive,inactive,–,inactive,inactive,inactive,inactive,inactive,inactive,inactive,–,inactive,inactive,inactive,–,inactive
COc1cc(Nc2ncc3c(n2)-c2ccc(Cl)cc2C(c2c(F)cccc2OC)=NC3)ccc1C(=O)O,–,–,0.261 µM (active),inactive,0.0743 µM (active),inactive,0.0332 µM (active),–,8.57 µM (active),13.2 µM (active),–,–,inactive,–,4.69 µM (active),0.0093 µM (active),20.9 µM (active),5.9 µM (active),–,–
Cc1cc(Nc2nc(N[C@@H](C)c3ncc(F)cn3)ncc2Cl)n[nH]1,–,–,–,1.18 µM (active),3.72 µM (active),15.3 µM (active),18.7 µM (active),–,15.2 µM (active),1.32 µM (active),34.3 µM (active),15.3 µM (active),inactive,9.35 µM (active),26.4 µM (active),–,–,11.8 µM (active),inactive,16.6 µM (active)
CC(C=CC1=C(C)CCCC1(C)C)=CC=CC(C)=CC(=O)O,–,inactive,–,14.8 µM (active) and 296 nM (active),8.33 µM (active) and 1.48 µM (active),inactive,inactive,inactive,inactive,–,inactive,0.344 µM (active),–,–,–,inactive,inactive,9.35 µM (active),–,–
C[C@@H]1CN(Cc2ccc(F)cc2)[C@@H](C)CN1C(=O)c1cc2c(C(=O)C(=O)N(C)C)cn(C)c2cc1Cl,–,–,–,14.8 µM (active),0.0372 µM (active),inactive,–,–,–,2.64 µM (active),–,–,–,14.8 µM (active),–,–,inactive,–,–,0.833 µM (active)
COc1ccc(C2=N[C@H](c3ccc(Cl)cc3)[C@H](c3ccc(Cl)cc3)N2C(=O)N2CCNC(=O)C2)c(OC(C)C)c1,–,–,–,14.8 µM (active),2.64 µM (active),7.69 µM (active),0.743 µM (active),–,3.83 µM (active),2.64 µM (active),24.3 µM (active),–,inactive,18.7 µM (active),23.5 µM (active),2.35 µM (active),5.26 µM (active),–,–,–
Cc1cc(-c2ccc(CC(=O)Nc3ccc(-c4cccnc4)cc3)cc2)ccn1,–,–,–,23.5 µM (active),9.35 µM (active),inactive,–,–,–,–,–,–,inactive,–,–,–,inactive,inactive,–,–
CN(C(=O)c1ccc(F)cc1C(F)(F)F)C1CCN(c2nnc(-c3ccnn3C)c3ccccc23)CC1,–,–,–,11.8 µM (active),0.332 µM (active),inactive,inactive,inactive,–,4.18 µM (active),21.7 µM (active),24.3 µM (active),inactive,–,–,inactive,inactive,–,–,–
CCn1cc(C(=O)O)c(=O)c2cc(F)c(N3CCNC(C)C3)c(F)c21 (stereo not given),–,–,–,inactive,inactive,inactive,inactive,inactive,–,–,inactive,inactive,inactive,inactive,inactive,–,inactive,inactive,inactive,inactive
CC(C)OC(=O)C1=CN(C(=O)c2ccc(F)c(F)c2)CC(C)(C)c2c1[nH]c1ccccc21,–,–,–,inactive,26.4 µM (active),inactive,inactive,inactive,inactive,–,inactive,inactive,inactive,inactive,–,inactive,inactive,inactive,–,inactive
